# Source: PubChem BioAssay
# Compounds with a hit are over-represented: about 8.2% of the library has one in this group of screens.
# ELG1 repair inh: inhibitors of ELG1-dependent DNA repair in HEK293T cells; AID 504467; hit rate 2.3% among 330,000; Potency, µM (doses to about 46.1 µM), for the others: at the highest dose activity change, negative = inhibition, hits mostly inhibitors; HEK293T ELG1-luciferase reporter, luminescence, 16 h; DNA damage induced by 5-fluorouridine; further: on the % scale 0 is the no-effect control and ±100 the full control effect; nearly all actives have a fitted effect of over 55% in size
#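 In this reporter screen, reduction of luminescence relative to DMSO vehicle indicated activity. Compounds and 5-fluorouridine were added together to 2,000 cells per well, incubated for 16 hr at 37 °C, then developed with ONE-Glo.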
# MCF10A rereplic: inducers of DNA re-replication in MCF 10A breast cells. Potency, µM (titrated, usually from 46.1 µM), inactives show top-dose activity, positive = re-replication, most hits filed as activators. MCF 10A DNA re-replication, Hoechst nuclear intensity, 48 h. hit rate 2.9% among 350,000; further: % of control where 0% means no effect; nearly all actives have a fitted effect of over 50% in size
# KB-V1 cytotox: kills drug-selected multidrug resistant KB-V1 cells. KB-V1 MDR cells viability, CellTiter-Glo, 72 h. AID 1347076. hit rate 3.4% among 400,000. Potency, µM (highest dose often 46.1 µM), hits mostly cytotoxic; further: on the % scale 0 is the no-effect control and ±100 the full control effect; nearly all actives have a fitted effect of over 60% in size
#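 Cells of the MDR subline KB-V1 are plated, dosed with compound at multiple concentrations, and incubated 72 h at 37 degrees C; CellTiter-Glo is then added and luminescence read after 10 min.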
# KB-3-1 tox: KB-3-1 parental cell cytotoxicity; KB-3-1 viability, CellTiter-Glo ATP luminescence, 72 h; Potency, µM (doses to about 46.1 µM), actives largely listed as cytotoxic; hit rate 1.4% among 400,000; further: on the % scale 0 is the no-effect control and ±100 the full control effect; nearly all actives have a fitted effect of over 60% in size
#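 Using CellTiter-Glo luminescence, growth of non-resistant KB-3-1 adenocarcinoma cells is assessed 72 h after pin-tool compound addition at 37 °C. Normalized responses across the concentration series yield fitted curves.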
# SW480 rerep: inducers of DNA re-replication in SW480 colon cancer cells; SW480 DNA re-replication, Hoechst DNA content imaging, 48 h; Potency, µM (highest dose often 46.1 µM), for the others: at the top dose re-replication activation, hits mostly activators; hit rate 1.8% among 340,000; further: % of control where 0% means no effect; nearly all actives have a fitted effect of over 55% in size
#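 Treated cells incubate 48 hr (37 C, 5% CO2), are stained 40 min with Hoechst, and nuclear fluorescence is enumerated; a rise in nuclei with high DNA signal marks re-replication.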
# An asterisk follows results filed as active; i = inactive; ? = inconclusive; . = not tested or not shown; [ ] = remark or other dose. The call rests on the fitted dose curve; in most records, active means well fitted curve in the direction sought with a large enough effect; inconclusive means small, poorly fitted or top-dose-only effect, or another doubt; inactive means no such curve, though single readings can be large; an effect the other way counts as inactive or inconclusive. Potency means the concentration at half of the fitted maximal effect.
SMILES,ELG1 repair inh,MCF10A rereplic,KB-V1 cytotox,KB-3-1 tox,SW480 rerep
Cn1c(CCCOc2ccc(Cl)cc2Cl)nnc1SCC(=O)Nc1ccc(F)c(Cl)c1,15%,23µM*,i,i,12%
COC(=O)C(CCCCN1C(=O)C2C3C=CC(C3)C2C1=O)N1C(=O)C2C3C=CC(C3)C2C1=O (stereo unspecified),0%,5%,i,i,-2%[9.22 µM]
CC(C)c1ccc(S(=O)(=O)N2CCN(C(C)C(=O)N3CCCC3)CC2)cc1 (stereo unspecified),0%,2%,26µM*,i,0%
O=C1c2ccccc2C(=O)C1(c1ccccc1)N1CCN(c2cccc(C(F)(F)F)c2)CC1,.,.,?,i,.
O=C(N/N=C/c1ccccc1OC(F)F)c1cc(-c2ccncc2)nc2ccccc12,?,4.6µM*,i,18µM*,12µM*
CCCNC(=O)c1ccc(N2CCC3(CC2)CC(c2ccccc2)=NO3)c([N+](=O)[O-])c1,?,2%,i,?,3%
C=CCn1c2ccccc2c2n[nH]c(=S)nc21,4%,3%,?,i,1%
Cc1cc(C(=O)O)ccc1-c1ccc(/C=C2\NC(=O)N(Cc3ccccc3Cl)C2=O)o1,-3%,2.3µM*,i,i,?
COc1cnc(-c2ccccn2)nc1Sc1c(Cl)cccc1Cl,?,?,2.9µM*,?,15µM*
Cc1csc(NC(=O)c2ccc(C)c(S(=O)(=O)N3CCCCC3)c2)n1,?,7%,9.2µM*,?,3%
Cc1onc(-c2ccccc2Cl)c1C(=O)Nc1ccc(F)c(F)c1,-4%,5%,i,i,-27%
CC(=O)Nc1ccc(C=NNc2ccc(S(=O)(=O)Nc3ccccc3C(=O)O)cc2[N+](=O)[O-])cc1,15%,-39%,i,i,-3%
CCC1(CCC(C)C)SC(N)=NC1=O (stereo unspecified),.,-1%,i,i,-2%
COc1cc(OC)cc(C(=O)N/N=C/c2ccc(OC)c(COc3ccc(F)cc3)c2)c1,-14%,5.8µM*,10µM*,?,5.8µM*
C/C(=N\NC(=O)C(C)Nc1cccc(Cl)c1)c1ccc([N+](=O)[O-])cc1 (stereo unspecified),9%,-81%,18µM*,i,-124%
COc1ccccc1CN1CCC(CNC(=O)c2cnn(-c3ccc(Cl)cc3)c2C2CCN(C(=O)OC(C)(C)C)CC2)CC1,.,.,?,16µM*,.
C=CCn1c(-c2ccc(OC)cc2)csc1=Nc1c(C)n(C)n(-c2ccccc2)c1=O,21µM*,1%,8.2µM*,16µM*,2%
COC(=O)C(C)n1cnc2c(nnn2-c2cccc(OC)c2)c1=O (stereo unspecified),?,1%,i,i,?
NC(=NCc1ccccc1)NN=Cc1ccnc2ccccc12,.,.,?,i,.
COc1ccc(N(CC(=O)Nc2ccccc2Cl)S(=O)(=O)c2ccc(C)cc2)cc1OC,-23%,?,i,i,3.3µM*
CC(=O)Nc1ccc(-c2ccnc3c2CC(C)(C(=O)Nc2ccc4c(c2)OCO4)O3)cc1 (stereo unspecified),.,.,i,18µM*,.
CCn1c(=N)n(CC(=O)c2ccc(OC)c(OC)c2)c2ccccc21,-5%,-7%,13µM*,i,-5%
COc1cccc(C(=O)NC(=O)Nc2ccc(-n3nc(C(F)(F)F)cc3C(F)(F)F)cc2)c1,.,.,i,i,.
COc1ccc(CCCc2nnc(SCC(=O)NN)o2)c(C)c1,-5%,7%,?,i,0%
COc1ccc(C(CCNC(C)c2ccccc2)C(C)C)cc1 (stereo unspecified),-9%,-6%,?,i,-20%
SMILES,ELG1 repair inh,MCF10A rereplic,KB-V1 cytotox,KB-3-1 tox,SW480 rerep
CCc1ccc(Oc2nnnn2-c2ccc(C(N)=O)cc2)cc1,7%,-4%,i,i,1%
CC(=O)/C(=C(/O)c1ccccc1)c1nc2ccccc2[nH]1,?,-5%,i,i,-5%
CC1(C(=O)NS(=O)(=O)c2ccc(C#N)cc2)CCN1C(=O)CC1CCCCC1 (stereo unspecified),.,.,i,?,.
CN1C(=O)/C(=C\c2ccccc2OCc2ccccc2)SC1=S,15%,1%,i,i,-2%
O=C(Nc1c(F)c(F)c(F)c(F)c1F)NC1CCCCC1,-11%,2%,16µM*,i,4%
COc1ccccc1N1CCN(C(c2cccs2)C(C)NC(=O)c2cccs2)CC1 (stereo unspecified),?,2%,4.1µM*,i,1%
CCC(=O)Nc1ccc(C(=O)CSc2nc3ccc(C)cc3[nH]2)cc1,?,11%,i,?,?
O=C(c1sc2ccccc2c1Cl)N(Cc1ccccc1)C1CCS(=O)(=O)C1 (stereo unspecified),?,3%,21µM*,i,1%
Cc1cc(NC(c2cccnc2)c2ccc3cccnc3c2O)no1 (stereo unspecified),?,10µM*,?,?,1.5µM*
COc1ccc(-c2cc(C(=O)O)[nH]n2)cc1OC,-2%,0%,i,23µM*,5%
Cc1cccc(-c2c3c(=O)n(C)c(=O)n(C)c3cn2C2CCCCC2)c1,?,?,16µM*,i,4%
Cc1cc(C)c2c(c1)/C(=N/NC(=O)c1ccc(O)cc1)CCC2,8%,12%,i,i,-4%
COc1cccc(N2CCN(C(=O)c3ccc(CS(=O)c4ccc(C)cc4)o3)CC2)c1 (stereo unspecified),10%,?,?,0.37µM*,?
C#Cc1cccc(NC(=O)c2ccc(Cl)cc2Cl)c1,?,0%,i,i,-5%
CC(=O)c1cccc(NC(=O)COc2ccc3oc(=O)cc(C)c3c2)c1,?,-6%,i,i,-8%
COc1ccc(CN2CCN(C(=O)CCC(=O)Nc3nnc(C4CCCCC4)s3)CC2)cc1F,5.8µM*,?,i,i,-6%
COc1ccc(C(=O)c2cc([N+](=O)[O-])ccc2N2CCOCC2)cc1,?,?,0.52µM*,1.8µM*,0.37µM*
O=C(c1cc(-c2cccnc2)nc2ccccc12)N1CCN(S(=O)(=O)c2ccc(Cl)s2)CC1,.,12%,9.2µM*,i,2%
COCCNC(=O)C1(C)CCCN(C(=O)c2ccc(C)c(F)c2)C1 (stereo unspecified),.,.,i,i,.
CCOc1ccc(-c2cc(NC(=O)c3ccccc3)c(C(=O)OC)s2)cc1,.,.,i,i,.
N#Cc1nc(-c2ccc(Cl)cc2)oc1NCc1ccco1,?,15µM*,i,i,-5%
COc1ccccc1N1CCN(/N=C/c2cccc(Cl)c2)CC1,?,?,i,i,-49%
O=S(=O)(c1ccc(F)cc1)N1CCN(CC(O)COc2ccccc2F)CC1 (stereo unspecified),?,6%,i,i,0%
CCOC(=O)c1cccc(NC(=O)c2nn(-c3ccc(OC)cc3)c(=O)c3c2c2ccccc2n3C)c1,.,.,i,i,.
CCOc1ccc(CN2CCC(n3nccc3NC(=O)CCCc3ccccc3)CC2)cc1,?,-13%,i,i,-3%
COc1ccccc1N1CCN(/N=C/c2ccc(O)c(O)c2)CC1,23%,17%,i,i,13µM*
COc1cccc(N2CCN(C(=O)c3ccc(CS(=O)c4ccc(Cl)cc4)o3)CC2)c1 (stereo unspecified),?,?,?,8.2µM*,?
